Hits are enriched below; roughly 19% of the tested compounds scored in any of these assays.
Marburg entry inh: inhibitors of Marburg virus binding or cell entry; Marburg virus pseudotyped entry inhibition, cell reporter; Potency, µM (highest dose often 37.8 µM), hits mostly inhibitors; 300,000 tested, 1.8% active; AID 540276; calls by dose curve; tested in HEK293 cells
Shiga inhibitor: blocks Shiga toxin action in Vero cells. Vero cells, Shiga toxin protein synthesis inhibition reporter. inhibition, % at 38.7 µM. 290,000 tested, 9.2% active; in the data active means inhibition mostly above about 28%, no sharp cut-off; inactive means mostly below about 43%
Pf growth 48h: P. falciparum growth inhibition at 48 hours (one generation); 310,000 tested, 5.9% active; Potency, µM (titrated, usually from 28.7 µM), usual class: inhibitors; P. falciparum luciferase growth in erythrocytes, 48 h
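Luminescence readout; reporter = integrated firefly luciferase in P. falciparum. RBC culture at 2% hematocrit, 0.1% parasitemia final, 37 C/5% CO2; decreased signal taken as growth inhibition.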
Cycloheximide cs: counter-screen hit for Shiga toxin inhibitors, cycloheximide | cell reporter, cycloheximide protein synthesis inhibition counterscreen | max response, % | 300,000 tested, 12% active; in the data active means max response mostly above about 13%, no sharp cut-off; inactive means mostly below about 14%; further: read at 38.3 µM for the half of the compounds with a filed dose
Pf growth 96h: P. falciparum growth inhibition at 96 hour, primary screen for plastid delayed-death inhibitors; P. falciparum luciferase reporter growth, 96 h; Potency, µM (series often up to 28.7 µM), most hits filed as inhibitors; 320,000 tested, 6.9% active; AID 504834
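Parasite growth measured via integrated firefly luciferase reporter in P. falciparum. Infected erythrocytes at 2% hematocrit, 0.05% parasitemia final were treated 96 hours at 37 C under 5% CO2, and luminescence was read.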
Lassa entry inh: Lassa virus entry inhibition. Lassa virus pseudotype entry inhibition, cell reporter. Potency, µM (doses to about 37.9 µM), actives largely listed as inhibitors. 300,000 tested, 1.2% active; calls by dose curve; tested in HEK293 cells; further: nearly all actives have a fitted effect of over 50% in size
Hits are given with their value; i = inactive; ? = inconclusive; nt = no result given; + = active, no number; [ ] = another dose, or the depositor's remark. Unless noted, the call rests on the fitted dose curve; in most records, active means well fitted inhibition curve with a large enough effect; inconclusive means small, poorly fitted or top-dose-only effect, or another doubt; inactive means no such curve, though single readings can be large or run the other way.

SMILES | Marburg entry inh | Shiga inhibitor | Pf growth 48h | Cycloheximide cs | Pf growth 96h | Lassa entry inh
CCOC(=O)CN(C)C(=O)CCc1nnc(-c2ccc(-c3ccccc3)cc2)o1 | i | i | ? | 13 | i | i
O=C(Cc1ccc([N+](=O)[O-])cc1)N/N=C/c1ccc([N+](=O)[O-])o1 | nt | i | ? | i | ? | nt
C=CCn1c(SCc2ccc(C(=O)Nc3ccccc3)cc2)nnc1-c1ccccc1 | ? | i | i | 19 | i | i
COc1ccc(NC(=O)c2sccc2SCc2cccc(C(F)(F)F)c2)cc1 | i | 36 | ? | 16 | ? | i
O=C(Cc1ccsc1)Nc1ccc(S(=O)(=O)C(F)F)cc1 | i | 48.8 | i | 23.2 | i | ?
COCCCNC(=O)CCn1c(=O)c2ccccc2n(CC(=O)NCCC2=CCCCC2)c1=O | nt | i | ? | i | ? | nt
Cc1ccccc1COn1nnc2ccc(S(=O)(=O)N3CCOCC3)cc21 | i | nt | ? | nt | i | i
CCC(C)NC(=O)c1cnn2c(C)c3c(nc12)CCCC3 (stereo unspecified) | i | i | i | i | i | i
O=C(CSc1nnnn1-c1ccc(C(=O)O)cc1)NC1CC1 | nt | i | i | i | ? | nt
CCc1cc(C(=O)N(C)CC(=O)Nc2c(Cl)cccc2Cl)sc1C | ? | nt | ? | nt | i | 8.9µM
OC(CNCc1cccs1)c1ccccc1 (stereo unspecified) | i | i | 13.1µM | i | ? | ?
COc1cc(C(=O)N/N=C/c2ccc(OC(=O)c3ccccc3Cl)cc2)ccc1O | i | i | i | 26 | i | i
CC1CCc2ccccc2N1CC(=O)Nc1cccc(S(=O)(=O)N2CCCC2)c1 (stereo unspecified) | ? | nt | 12µM | nt | ? | ?
Nc1ccc(Cc2ccccn2)cc1 | nt | i | i | i | i | nt
CCN(CC)c1cc2nc(C)n(Cc3ccccc3)c(=O)c2cc1NC(=O)C1CC1 | ? | i | 7.4µM | i | i | i
CS(=O)(=O)Nc1ccccc1C(=O)N1CCCC1 | i | i | nt | i | ? | i
Cc1ccc(S(=O)(=O)NCC(=O)N(CC(=O)NC2CCCC2)c2ccc3c(c2)OCCO3)cc1 | i | i | ? | i | i | i
Cc1nn(-c2ccc(C(F)(F)F)cn2)c(C)c1Oc1ccccc1O | i | i | nt | 23 | 8.3µM | ?
Cc1cccc(-n2nc([N+](=O)[O-])c(=NC3CCN(Cc4ccccc4)CC3)n2O)c1 | nt | i | ? | i | ? | nt
CC(=O)Oc1ccc(-c2csc(Nc3cccc(C)n3)n2)cc1 | ? | 91 | i | 45 | ? | ?
CC(=NNc1ccc([N+](=O)[O-])cn1)c1ccc(N)cc1 | i | nt | nt | nt | nt | i
COc1ccc(C)cc1S(=O)(=O)N(CC(=O)Nc1cccc([N+](=O)[O-])c1)c1ccccc1 | ? | i | ? | i | 11.7µM | i
Cc1occc1-c1nnc(SCC(=O)NCC2CCCO2)n1C (stereo unspecified) | i | i | i | i | 2.3µM | i
CCOc1cc(/C=N/Nc2nn3cnnc3c3ccccc23)ccc1O | nt | i | ? | 12 | i | nt
Cc1onc(-c2ccccc2)c1C(=O)Nc1ccccc1N1CCOCC1 | i | i | ? | i | nt | i
SMILES | Marburg entry inh | Shiga inhibitor | Pf growth 48h | Cycloheximide cs | Pf growth 96h | Lassa entry inh
CCOC(=O)c1ccc(Nc2cc(C)nc(-c3ccccc3O)n2)cc1 | ? | i | ? | i | i | ?
CCCCOc1ccc(C(=O)NNC(=O)C2C3C=CC(C3)C2C(=O)O)cc1 (stereo unspecified) | nt | i | i | 10 | i | nt
COc1ccc(C(=O)C2CCCN(S(=O)(=O)c3ccccc3F)C2)c(C)c1 (stereo unspecified) | ? | i | i | i | ? | ?
CC(=S)/C=C1\Sc2ccccc2N1C | ? | i | ? | i | ? | i
O=C(CCc1ccccc1)Nc1cccc(NC(=O)CCc2ccccc2)c1 | i | i | nt | i | ? | i
Cc1cccc(CNC(=O)c2ccccc2NC(=O)C2=CSCCO2)c1 | nt | i | i | i | ? | nt
CCOc1ccccc1C(=O)NC1CCN(Cc2ccccc2)CC1 | i | nt | ? | i | ? | i
CCCCn1c(CCc2ccccc2)nc2cc3[nH]c(=O)c(C(C)C)nc3cc21 | nt | i | 3.7µM | i | 2.6µM | nt
CC(=O)c1cccc(NC(=O)N2CCC(c3ccc(C)cc3)C2)c1 (stereo unspecified) | nt | 49 | i | i | i | nt
O=C(COc1ccc2ccccc2c1Br)N1CCCC1 | ? | i | i | 42 | ? | i
COC(=O)c1[nH]c2ccc(C)cc2c1NC(=O)CCN1CCN(Cc2ccc3c(c2)OCO3)CC1 | i | i | ? | i | 8.28µM | i
CCCNC(=O)c1ccc2c(=O)c(O)c(-c3ccc(C)cc3)[nH]c2c1 | nt | i | ? | i | ? | nt
CC(CN(C)Cc1ccccc1)OC(=O)c1ccccc1F (stereo unspecified) | i | i | i | i | i | i
Cc1ccc2oc(-c3cccc(NC(=O)c4ccc(Br)o4)c3C)nc2c1 | i | 70 | nt | 66 | i | ?
CC1(C)CC(=O)C2=C(C1)Nc1cc3c(cc1C2c1ccc2c(c1)OCO2)OCO3 (stereo unspecified) | i | i | nt | i | i | nt
Cc1ccc(CNc2nc(N)c([N+](=O)[O-])c(NCCO)n2)cc1 | nt | i | ? | i | 8.28µM | nt
Clc1ccc(Nc2ncnc3c2cnn3-c2ccccc2)cc1 | nt | 58 | i | 42 | ? | nt
Oc1ccc(Br)cc1C1C=C(c2ccc3c(c2)OCO3)NC(c2c(F)cccc2Cl)N1 (stereo unspecified) | nt | 81.8 | nt | 45.8 | nt | nt
Cc1nc2ccccc2n1CCc1nc2c3ccccc3nc(SCC(=O)Nc3ccc(C(C)C)cc3)n2n1 | nt | nt | nt | nt | nt | i
Cc1cc(C)nc(NC(=S)NC(=O)c2ccccc2F)n1 | i | nt | nt | nt | nt | i
CN(C(=O)COC(=O)c1cccnc1Cl)C1CCCCC1 | i | nt | nt | nt | nt | i
CC(C)[C@@H]1NC(=O)c2cc([N+](=O)[O-])cc(I)c2NCC[C@@H](C(N)=O)NC(=O)[C@H](CO)NC1=O | ? | i | i | i | i | i
CCOC(CNc1ncnc2sc(-c3ccccc3)cc12)OCC | nt | i | ? | 11.6 | ? | nt
CC(C)C(=O)Nc1cccc(C(=O)Nc2cc([N+](=O)[O-])ccc2Cl)c1 | nt | i | ? | i | i | nt
CNc1nc2c(N)ncnc2n1[C@@H]1O[C@@H]2COP(=O)(O)O[C@H]2[C@H]1O | nt | i | nt | i | nt | nt
SMILES | Marburg entry inh | Shiga inhibitor | Pf growth 48h | Cycloheximide cs | Pf growth 96h | Lassa entry inh
CC(C)(C)c1ccc(C(=O)NCc2ccc(Cl)cc2)cc1 | i | i | ? | i | i | i
COc1ccc(-c2cn(-c3ccccc3)nc2C(=O)O)cc1OC | nt | i | i[0.00184 µM] | i | i | nt
Cc1cc(C(=O)CSc2nnc(-c3cccnc3)n2-c2ccccc2F)c(C)n1CC1CCCO1 (stereo unspecified) | i | i | nt | i | 15µM | i
CC(Oc1cccnc1[N+](=O)[O-])C(=O)Nc1cccc(Cl)c1 (stereo unspecified) | nt | nt | i | nt | ? | nt
CC1=C(C(=O)Nc2ccccn2)C(c2ccccc2Cl)NC(=S)N1 (stereo unspecified) | i | 100 | i | 40 | ? | i
O=C(Nc1nnc(CCN2CCCCC2)s1)C1CCCCC1 | i | i | i | i | 13.1µM | i
CCn1ccnc1CN(C)C(=O)CC1C(=O)NCCN1Cc1c(F)cccc1Cl (stereo unspecified) | i | i | i | i | 10µM | i
COC(=O)c1scc2c(Oc3ccccc3)cc(C(F)(F)F)nc12 | i | i | i | i | i | i
